# According to PubChem BioAssay AID1347146 (National Center for Advancing Translational Sciences (NCATS), 2019):
# Inconclusive results are not listed. Where a call stands in place of a potency, no number is given. Active and inactive are the calls of the source. Calls follow the shape of the dose curve; as a rule, active = well fitted inhibition curve with a large enough effect; inconclusive = small, poorly fitted or top-dose-only effect; inactive = no such curve, though single readings can be large or run the other way.
# Molecular target: Nicotinamide N-methyltransferase (Homo sapiens) (UniProt P40261)
# Sequence (P40261 whole entry, looked up): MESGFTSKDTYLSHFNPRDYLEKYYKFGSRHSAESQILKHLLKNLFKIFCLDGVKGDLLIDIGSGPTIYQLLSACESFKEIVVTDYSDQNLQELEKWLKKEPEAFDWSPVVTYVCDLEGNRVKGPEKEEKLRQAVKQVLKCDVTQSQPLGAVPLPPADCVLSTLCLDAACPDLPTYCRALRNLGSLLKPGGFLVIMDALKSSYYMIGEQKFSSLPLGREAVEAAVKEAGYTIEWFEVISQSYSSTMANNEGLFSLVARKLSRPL
# Test: qHTS Assay for Inhibitors of N-terminal methyltransferase 1 (NTMT1): NNMT MTaseGlo counterscreen assay
# Conditions: NNMT enzyme, MTase-Glo luminescence counterscreen; series mostly up to 57.1 µM
# Source text: Assay Submitter (PI): Rong Huang Ph.D, Purdue University, West Lafayette, IN 47907
# The N-terminal methytransferase 1 is the first methyltransferase that methylates protein alpha-N-amines and plays an important role in regulating cell mitosis, chromatin interactions and DNA repair. It is observed to be over-expressed in various cancer patient tissues like malignant melanoma and colorectal cancer tissues. Knockdown of NTMT1 in cancer cells causes cell mitotic defects and enhances sensitivity to DNA damaging chemotherapeutics. […] These critical cellular processes in which NTMT1 is implicated, coupled with emerging links to cellular dysfunction, strengthen the inference that NTMT1 is a compelling novel anticancer target. Progress have been made in understanding the molecular properties of NTMT1 and the biological consequences of protein alpha-N-terminal methylation, but there are no specific small molecule probes available for NTMT1 to fully characterize its MTase activity. To address this unmet need, a panel of assay is created and established to enable quantitative high-throughput screening (qHTS) for novel, potent, and selective small molecule NTMT1 inhibitors. Two orthogonal qHTS that use different reagents (ThioGlo vs. MTaseGlo) are developed for primary robotic screening against the NCATS chemical library of more than 400,000 small molecules. Identified inhibitors are reacquired, validated, and further characterized.
# MTaseGlo Assay is a luminescence screen that measure the activity of methyltransferases based on the reaction product S-adenosyl homocysteine (SAH). The substrate SAM is converted to SAH upon enzyme activation. MTase-Glo reagent and detection solution convert SAH to ATP and measure the light from the luciferase reaction. Nicotinamide N-methyltransferase (NNMT) is a cystolic enzyme that catalyzes the transfer of a methyl group from the co-factor SAM onto the substrate, nicotinamide (NA) to form 1-methyl-nicotinamide (MNA) and SAH. NNMT MTaseGlo assay is used as a counterscreen to evaluate selectivity of identified inhibitors.
# Early Translation Branch (ETB)
# National Center for Advancing Translational Sciences (NCATS)
# National Institute of Health (NIH)
# NNMT enzyme, SAM, NA, and control is provided by the Huang laboratory.
# In brief, 3 µL of enzyme mixture (final concentrations of 125 nM and 100 µM for NNMT and SAM, respectively) into all wells of a 1,536-well solid-bottom white plate (Greiner Bio One, Monroe, NC). 23 nL of DMSO or compound (final concentration range 234 nM to 143 microM) was transferred via Wako Pin-tool (Wako Automation, Richmond, VA) and incubated (RT) for ~15 minutes. Next, 1 µL of substrate (final concentration 1 µM NA) or buffer was dispensed, and the reaction proceeded for 30 minutes (RT, protected from light) followed by a 1 microL addition of [5X] MTase-Glo Reagent(R). Samples were incubated (RT, protected from light) for 30 minutes to allow for SAH to be converted to ADP, followed by a 5 microL addition of [1X] MTase-Glo Detection Solution(R) to allow for ADP to be converted to ATP, which was then detected with a luciferase reaction. Samples were centrifuged for 15 seconds at 1,000 RPM's, followed by a RT incubation for 30 minutes. Plates were then read using Luminescence optics on a ViewLux detector. Data were normalized to no-enzyme (0% activity) and no-inhibitor (DMSO; 100%) controls, and the resulting percent inhibition data were fitted to a 4-parameter Hill equation using Graphpad Prism.
# Potency is read from the fitted curve at half-maximal effect.
row,Structure (SMILES),Potency
1,Nc1nc(Cl)nc2c1ncn2[C@@H]1O[C@H](COP(=O)(O)OP(=O)(O)OP(=O)(O)O)[C@@H](O)[C@H]1O,inactive
2,C/C(=C\CNc1ncnc2c1ncn2[C@@H]1O[C@H](CO)[C@@H](O)[C@H]1O)CO,inactive
3,COc1cc2nc(N3CCOCC3)nc(NC(C)C)c2cc1OC,inactive
4,Cn1ncc(S(=O)(=O)Cc2ccccc2)c(Br)c1=O,inactive
5,Nc1ccnc2c1ncn2[C@@H]1O[C@H](CO)[C@@H](O)[C@H]1O,14.1 µM (active)
6,N#C/C(=C\c1ccc(O)c(O)c1)C(=O)Nc1ccccc1,inactive
7,Oc1cc2c(cc1O)CN(C(=S)NCCc1ccc(Cl)cc1)CCC2,inactive
8,CN(C)CCCN1c2ccccc2Sc2ccccc21,inactive
9,Oc1ccc(Cn2cc[nH]c2=S)cc1,inactive
10,O=C(O)Cc1ccc(O)c(O)c1,inactive
11,CN(C)CCCN1c2ccccc2Sc2ccc(C(F)(F)F)cc21,inactive
12,Cc1c(OCC(F)(F)F)ccnc1CS(=O)c1nc2ccccc2[nH]1 (stereo not given),inactive
13,NC[C@@H]1O[C@H](C23CC4CC(CC(C4)C2)C3)Cc2c1ccc(O)c2O,inactive
14,COc1ccccc1N1CCN(CCN2C(=O)CC3(CCCC3)CC2=O)CC1,inactive
15,COc1cccc(OC)c1OCCNCC1CSc2ccccc2O1 (stereo not given),inactive
16,CCCCNc1ccc(C(=O)OCCN(C)C)cc1,inactive
17,C=CCN1CCc2cc(O)c(O)cc2[C@H](c2ccccc2)C1,inactive
18,COc1cc(/C=C(\C#N)C(=O)Nc2nnc(C(F)(F)F)s2)ccc1OCc1ccc(C(F)(F)F)cc1C(F)(F)F,inactive
19,CC(C)=CCNc1ncnc2c1ncn2[C@@H]1O[C@H](CO)[C@@H](O)[C@H]1O,inactive
20,Nc1ncnc2c1ncn2[C@@H]1O[C@H](COP(=O)(O)OP(=O)(O)OC[C@H]2OC(O)[C@H](O)[C@@H]2O)[C@@H](O)[C@H]1O (stereo not given in full),inactive

row,Structure (SMILES),Potency
1,O=[N+]([O-])c1ccc(-c2nc(-c3ccc(F)cc3)c(-c3ccncc3)[nH]2)cc1,inactive
2,CN(C)[C@@H]1C(=O)C(C(N)=O)=C(O)[C@@]2(O)C(=O)C3=C(O)c4c(O)ccc(Cl)c4[C@@H](O)[C@H]3C[C@@H]12,inactive
3,O=S(=O)(c1cccc2c(Cl)cccc12)N1CCCNCC1,inactive
4,CN(C)CCCc1cc(C(=O)Nc2ccc(-c3ccncc3)cc2)ccc1O,inactive
5,CC[n+]1c(/C=C/C=C2/N(C)c3ccccc3C2(C)C)sc2ccccc21,15.8 µM (active)
6,COc1cc2c(NC3CCN(C(C)C)CC3)nc(N3CCCN(c4ccccc4)CC3)nc2cc1OCCCN1CCCC1,inactive
7,Cc1cc2c(cc1Cl)N(C(=O)Nc1ccc(Oc3cccnc3C)nc1)CC2,inactive
8,Oc1cc2c(cc1O)C(c1ccccc1)CNCC2 (stereo not given),inactive
9,Oc1ccc2ccccc2c1SSc1c(O)ccc2ccccc12,inactive
10,COc1cc2nc(N3CCCN(C)CC3)nc(N3CCN(C)CC3)c2cc1OC,inactive
11,NS(=O)(=O)c1cccc2c1c([N+](=O)[O-])cc1nc(O)c(O)nc12,inactive
12,CN1Cc2sccc2C(c2ccc(O)c(O)c2)C1 (stereo not given),inactive
13,O=c1ccc2ccc(O)c(O)c2o1,inactive
14,S=C(S)N1CCCC1,25.1 µM (active)
15,O=C1c2c(O)cc(O)cc2OC(c2ccc(O)c(O)c2)C1O (stereo not given),inactive
16,O=C(Nc1ccc([N+](=O)[O-])cc1Cl)c1cc(Cl)ccc1O,inactive
17,Clc1nccc2c1ccc1ccccc12,inactive
18,Nc1ncnc2c1ncn2[C@@H]1O[C@H](C(=O)N2CCN(CC(=O)Nc3cccc4c3CNC4=O)CC2)[C@@H](O)[C@H]1O,inactive
19,CCCc1cc(C)[nH]c(=O)c1CNC(=O)c1cc(-c2ccc(N3CCN(C(C)C)CC3)nc2)cc2c1cnn2C(C)C,inactive
20,CC(Cc1ccc(O)c(O)c1)C(C)Cc1ccc(O)c(O)c1 (stereo not given),39.8 µM (active)
